Each structure is given as a SMILES string. Screen size: about 1,200 compounds; about 480 (40%) were called active. No rule for the calls is given here. The set was probably picked from earlier hits. Only a sample is shown. Results with a measured potency or affinity are listed apart.

This assay in a line: HepG2 cell cytotoxicity, dose response, cytotoxicity control, CellTiter-Glo luminescence, cherry-pick, set 2 (AID 743395). The following applies: HepG2 viability, CellTiter-Glo ATP luminescence, 72 h; series mostly up to 26 µM.
For the compound `Cc1ccc(S(=O)(=O)N2CCN(C(=O)CN(Cc3ccco3)Cc3cccs3)CC2)cc1`, the outcome was inactive.

Turning to `CCN(C(=O)COC(=O)c1cccc2ccccc12)c1c(N)n(Cc2ccccc2)c(=O)[nH]c1=O`, the compound was classed as inactive.

Consider `O=C(Nc1ccc(F)cc1)C1CCN(C(=O)c2ccc(F)cc2)CC1`, for which the compound was called inactive.

As for `COc1cccc(-c2nnc(SCC(=O)NC3CCS(=O)(=O)C3)n2C)c1` (stereo not given), the outcome was inactive.

For `O=C(NCc1ccccn1)c1n[nH]c(=O)c2ccccc12`, the compound was classed as inactive.

For the compound `O=C(Cc1ccsc1)OCC(=O)c1ccccc1`, the compound was classed as inactive.

In the case of `CCC(=O)c1ccc(OCC(=O)OCC(=O)N2CCc3ccccc3C2)cc1`, the compound was classed as inactive.

As to `CCN(CC)c1ccc2c(cc1=O)[C@@H](NC)CCc1cc(OC)c(OC)c(OC)c1-2`, the compound was classed as inactive.

On to `COc1c(O[C@@H]2O[C@H](CO)[C@@H](O)[C@H](O)[C@H]2O)cc2c(c1OC)-c1ccc(SC)c(=O)cc1C(NC(C)=O)CC2` (stereo not given in full), for which the result was inactive.

For `CN[C@H]1CCc2cc(OC)c(OC)c(OC)c2-c2ccc(N(C)CC(OC)OC)c(=O)cc21`, the compound was classed as inactive.

`CO[C@H]1CN(C)C(=O)c2cc(NC(C)=O)ccc2OC[C@H](C)N(C(=O)c2ccncc2)C[C@H]1C`: the call was inactive.

For the compound `CCOC(=O)CSC1=C(C#N)C(c2ccc(C)s2)CC(=O)N1` (stereo not given), the call was inactive.

As for `CN(C(=O)c1ccccc1OC1CCN(S(C)(=O)=O)CC1)C1CCOC1` (stereo not given), the outcome was inactive.

Turning to `COCCOC(=O)c1[nH]c2c(c1C)C(=O)CC(c1cccs1)C2` (stereo not given), the result was inactive.

As to `O=C1C=CN(C2OC(CO)C(O)C2O)C(=O)C1` (stereo not given), the call was inactive.

As for `Nc1ccn([C@H]2C[C@H](O)[C@@H](CO)O2)c(=O)n1`, the compound was classed as inactive.

For the compound `Nc1ccn([C@@H]2O[C@H](C(=O)NCC(F)(F)F)[C@@H](O)[C@H]2O)c(=O)n1`, the compound was called inactive.

Consider `Cc1ccc(C(=O)OCC(=O)NCc2cc(C)c(O)c(C)c2)cc1S(=O)(=O)N1CCCCC1`, for which the compound was classed as inactive.

With `CC(OC(=O)CCCC(=O)Nc1ccc(F)cc1)C(=O)c1ccccc1` (stereo not given), the outcome was inactive.

`CC1Cc2ccccc2N1S(=O)(=O)c1cccc(C(=O)N2CCN(c3ncccn3)CC2)c1` (stereo not given): the compound was classed as inactive.

In the case of `COc1ccccc1N1CCN(C(CNS(=O)(=O)c2cccs2)c2cccnc2)CC1` (stereo not given), the outcome was inactive.

Turning to `CN(C[C@H](Cc1ccccc1)N(C[C@H](Cc1ccccc1)N(CCC(C)(C)C)N=O)N=O)N=O`, the call was inactive.

Take `O=C1c2cccc3c(O)ccc(c23)C(=O)N1c1ccc(Cl)cc1`: the compound was called inactive.

For `N#CC1=C(N)OC2=C(CCc3ccccc32)C1c1ccccc1Cl` (stereo not given), the outcome was inactive.

With `COc1nc(N)nc(NC(=O)c2cccs2)c1N=O`, the compound was classed as inactive.

Turning to `Cc1ccc(Cc2c(-c3ccc(C)cc3)nc3c(C)cc(Br)cn23)cc1`, the outcome was inactive.

Regarding `CC(C)(C)NC(=O)c1cccc2c1-c1ccccc1C2=O`, the outcome was inactive.

`CC1=C(C(=O)NC2CCCCC2C)C2(CCC(C)CC2)OC1=O` (stereo not given): the result was inactive.

For `COc1ccc(C(C#N)CC(=O)c2ccc3c(c2)OCO3)cc1OC` (stereo not given), the call was inactive.

On to `Cc1cc(Br)cn2c(Cc3ccsc3)c(-c3ccc(F)cc3)nc12`, for which the compound was called inactive.

Regarding `Cc1cccc(OCC(=O)NNC(=O)c2ccc3nc[nH]c3c2)c1`, the compound was called inactive.

`COc1ccc(C(=O)Nc2ccc(NC(=O)c3cccc(F)c3)cn2)cc1`: the result was inactive.

Consider `COc1ccc(NC(=O)c2ccc(OCC3CCCO3)cc2)cc1OC` (stereo not given), for which the compound was called inactive.

For the compound `COc1ccc(C(=O)OCc2nc(N)nc(Nc3ccccc3C)n2)cc1OC`, the call was inactive.

With `CC(OC(=O)c1ccc(Cl)nc1)C(=O)NC(C)(C)C` (stereo not given), the call was inactive.

For `NS(=O)(=O)c1cc(C2(O)NC(=O)c3ccccc32)ccc1Cl` (stereo not given), the call was inactive.

Regarding `CCNC(=O)C[C@@H]1C=C[C@@H](NC(=O)NC2CCCCC2)[C@H](CO)O1`, the compound was called inactive.

In the case of `O=C(CSC1=NCCN1)Nc1cccc([N+](=O)[O-])c1`, the compound was classed as inactive.

On to `COc1ccc([C@@H]2[C@@H]3C(=O)N(C(C)(C)C)C(=O)[C@@H]3[C@]3(Cc4ccccc4)C(=O)N(c4ccc(C(F)(F)F)cc4)C(=O)N23)cc1`, for which the outcome was inactive.

As for `CCc1ccccc1N(C)S(=O)(=O)c1ccc(-c2cc(C)no2)s1`, the compound was called inactive.

For the compound `Cc1ccc(OCCC(=O)NNC(=O)c2ccc(Br)cc2)cc1`, the outcome was inactive.

As to `O=C(NCCCN1CCOCC1)c1sc2cc(Cl)ccc2c1Cl`, the compound was called inactive.

As for `O=C(NCCCN1CCOCC1)c1cc(S(=O)(=O)N2CCOCC2)c(Cl)cc1Cl`, the call was inactive.

Regarding `CN(C)CCCN1c2ccccc2Sc2ccccc21`, the compound was classed as inactive.

For `COC(=O)C1CC23C=CCN4CCC5(c6ccccc6NC15C2C)C43` (stereo not given), the result was inactive.

As for `COc1ccccc1NC(=O)C(=O)NCC(c1ccco1)N1CCc2ccccc21` (stereo not given), the compound was classed as inactive.

Regarding `COc1ccc(C(=O)NCC(c2ccco2)N2CCc3ccccc32)cc1` (stereo not given), the call was inactive.

`CCCc1nc(SC2CCCC2)c2c(=O)n(C)c(=O)n(C)c2n1`: the outcome was inactive.

`COc1cc(OC)cc(C(=O)N2CC(=O)Nc3ccccc32)c1`: the result was inactive.

Turning to `COc1ccc(NCC(=O)n2c(C)c(C)c3ccccc32)cc1`, the outcome was inactive.

For the compound `COc1ccc(/C=C2/CCCc3ccccc3C2=O)cc1`, the call was inactive.

Turning to `COC(=O)c1cn(C(=O)c2ccc(C)cc2C)c2ccccc12`, the result was inactive.

As for `O=C(NCc1cccnc1)c1cc(C2CCCCN2C(=O)CCCc2ccccc2)on1` (stereo not given), the result was inactive.

In the case of `COc1ccccc1/C=N/NC(=O)c1cc2c(OC)c(OC)ccc2[nH]1`, the outcome was inactive.

In the case of `CCCOCCOC(=O)c1[nH]c2c(c1C)C(=O)CC(c1cc(OC)ccc1OC)C2` (stereo not given), the compound was classed as inactive.

In the case of `Cc1ccc(C)c(NC(=O)CCC(=O)N/N=C/c2cc([N+](=O)[O-])ccc2O)c1`, the result was inactive.

In the case of `CN(CC(=O)Nc1ccc(Cl)c(C(F)(F)F)c1)C(=O)CCN1C(=O)C2CCCCC2C1=O` (stereo not given), the compound was classed as inactive.

Consider `CCOC(=O)c1nc(C)sc1-c1ccnn1S(=O)(=O)c1ccccc1C(F)(F)F`, for which the call was inactive.

As to `CC(=O)c1c(C)[nH]c(C(=O)OCC(=O)NCc2ccc(Cl)cc2)c1C`, the outcome was inactive.

Consider `O=C1NCCc2c1[nH]c1ccc([N+](=O)[O-])cc21`, for which the compound was classed as inactive.

In the case of `O=C(CCNC(=O)c1ccco1)Nc1nc(-c2ccccc2)cs1`, the outcome was inactive.

Turning to `COc1cc(/C=C2\SC(=Nc3ccc(Cl)c(C(=O)O)c3)NC2=O)c(Br)c(Br)c1O`, the outcome was inactive.

`COc1ccc2c(c1)/C(=C/c1cc(OC)c(OC)c(OC)c1)C(=O)N2`: the compound was called inactive.

Regarding `Cc1nn(C2CCS(=O)(=O)C2)c2nc(C3CC3)cc(C(=O)Nc3cccc(C#N)c3)c12` (stereo not given), the compound was classed as inactive.

As for `COc1ccc(C#Cc2ccc3c(c2)O[C@H](CN(C)C(=O)Nc2cccc(OC)c2)[C@H](C)CN([C@H](C)CO)S3(=O)=O)cc1`, the compound was called inactive.

For `COc1ccc(NC(=O)C(=O)c2cn(CC(=O)N3CCCC3)c3ccccc23)cc1OC`, the compound was classed as inactive.

On to `COc1ccc(CNCC(=O)Nc2ccccc2-n2cccc2)cc1`, for which the compound was classed as inactive.

On to `CCCCNC(=O)c1onc(CSc2ccccc2C)c1C(=O)O`, for which the call was inactive.

For the compound `COc1cccc(C2=CC(c3ccccc3)n3nnnc3N2)c1` (stereo not given), the compound was classed as inactive.

As to `CCOc1cc(N2CCOCC2)c(OCC)cc1NC(=O)CN1C(=O)NC2(CCCCC2)C1=O`, the result was inactive.

As to `COCCCN=C1NN=C(c2cc(C)n(Cc3ccccc3Cl)c2C)CS1`, the compound was classed as inactive.

`C[C@H]1CNC(=O)c2c(C(=O)Nc3ccc(CNC(=O)OC(C)(C)C)cc3)ncn21`: the compound was called inactive.

Take `C[C@H]1CN([C@@H](C)CO)S(=O)(=O)c2ccc(C#Cc3cccc(F)c3)cc2O[C@H]1CN(C)C(=O)NC1CCCCC1`: the call was inactive.

Turning to `C[C@H](CO)N1C[C@H](C)[C@H](CN(C)C(=O)NC2CCCCC2)Oc2cc(C#Cc3ccc(F)cc3)ccc2S1(=O)=O`, the call was inactive.

In the case of `C[C@H](CO)N1C[C@H](C)[C@H](CN(C)C(=O)NC2CCCC2)Oc2cc(C#Cc3ccc(F)cc3)ccc2S1(=O)=O`, the compound was called inactive.

In the case of `C[C@H](CO)N1C[C@H](C)[C@@H](CN(C)C(=O)NC2CCCCC2)Oc2cc(C#Cc3ccc(F)cc3)ccc2S1(=O)=O`, the compound was called inactive.

With `CC(=O)N(C)C[C@@H]1Oc2cc(C#Cc3ccc(F)cc3)ccc2S(=O)(=O)N([C@H](C)CO)C[C@@H]1C`, the compound was called inactive.

On to `C[C@@H]1CN([C@H](C)CO)S(=O)(=O)c2ccc(C#Cc3cccc(F)c3)cc2O[C@@H]1CN(C)C(=O)NC1CCCCC1`, for which the call was inactive.

As to `Cc1cccc2c(N=Nc3ccc(S(=O)(=O)Nc4ccc(Cl)cc4)cc3[N+](=O)[O-])c(O)[nH]c12`, the outcome was inactive.

Regarding `Cc1ccc(-c2nc(CSCC(=O)Nc3cc(C)on3)c(C)o2)cc1`, the outcome was inactive.

Turning to `COc1ccc(C#Cc2ccc3c(c2)O[C@@H](CN(C)C(=O)Nc2cccc(OC)c2)[C@H](C)CN([C@H](C)CO)S3(=O)=O)cc1`, the call was inactive.

Regarding `CO[C@@H]1CN(C)C(=O)c2cc(NC(=O)Nc3c(C)noc3C)ccc2OC[C@@H](C)N(C)C[C@@H]1C`, the compound was classed as inactive.

On to `Cc1cccc(OCCNC(=O)c2ccc(Cl)c(S(=O)(=O)NCc3cccnc3)c2)c1`, for which the result was inactive.

On to `Cc1ccc(S(=O)(=O)NCc2ccccc2)cc1C(=O)N1CC(C)CC(C)C1` (stereo not given), for which the compound was called inactive.

Regarding `N=c1sccn1CC(=O)Nc1ccc(S(N)(=O)=O)cc1`, the result was inactive.

Turning to `COC(=O)C[C@@H]1CC[C@@H]2[C@H](COc3ccc(NC(=O)c4ccc(C(F)(F)F)cc4)cc3C(=O)N2C)O1`, the compound was classed as inactive.

For the compound `NS(=O)(=O)c1ccc(CNc2ccc3ccccc3n2)cc1`, the compound was classed as inactive.

For `O=C(CN(Cc1ccccc1)S(=O)(=O)c1ccc(F)cc1)NCc1cccnc1`, the result was inactive.

For the compound `COC(=O)c1ccsc1NC(=O)c1ccccc1`, the call was inactive.

For the compound `CCN(C(=O)COC(=O)c1cc(-c2ccccc2)nc2c1c(C)nn2-c1ccc(C)cc1)C1CCS(=O)(=O)C1` (stereo not given), the result was inactive.

As to `CC(C)c1ccc(CN2CCN(S(=O)(=O)c3ccc(Cl)s3)CC2)cc1`, the compound was classed as inactive.

On to `Cc1cc(C)cc(C(=O)NCC(=O)OCc2cc([N+](=O)[O-])cc3c2OCOC3)c1`, for which the outcome was inactive.

As to `CCN(CC)C(=S)SSC(=S)N(CC)CC`, the result was inactive.

As for `Cc1cc2c(cc(C(=O)OC(C)C(=O)NCc3ccc(F)cc3)n2C)o1` (stereo not given), the result was inactive.

Turning to `CCN(CC)CCn1c2c(c(SCC(=O)Nc3ccc(F)c(F)c3)nc1=O)CCC2`, the compound was classed as inactive.

These data come from PubChem BioAssay AID743395 (Broad Institute, 2014).
